According to PubChem BioAssay (NCI):
This is part of a sample that, as a whole, favours compounds with a hit. Of some 79,000 tested, about 15% had one in any assay. Activity calls are given as the source filed them. Rule as the data show it: active = growth inhibition above about 70%; inactive = the rest.

Columns and labels:
[1] = NCI Yeast Anticancer Drug Screen. Data for the rad52 strain (AID 147);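 also: 0% = growth of vehicle-treated control cultures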; settings: S. cerevisiae rad52 mutant growth inhibition, stronger effect = higher value
In short: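 DNA repair-defective yeast; compound exposure; growth scored against vehicle controls.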

[2] = NCI Yeast Anticancer Drug Screen. Data for the wt1 strain (AID 149);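 also: 0% = growth of vehicle-treated wt1 cultures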; settings: S. cerevisiae wt1 strain (SPY 50644) growth inhibition, stronger effect = higher value
In short: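 wt1 yeast, compound-treated; % growth inhibition vs vehicle control.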

[3] = NCI Yeast Anticancer Drug Screen. Data for the rad50EPP+ strain (AID 151);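 also: 0% = growth of vehicle-treated control cultures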; settings: S. cerevisiae rad50 mutant strain, stronger effect = higher value
In short: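 rad50EPP+ yeast treated with test compounds. Readout: growth vs vehicle control.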

[4] = NCI Yeast Anticancer Drug Screen. Data for the mgt1 strain (AID 153); settings: S. cerevisiae mgt1 mutant growth inhibition, stronger effect = higher value
In short: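 Growth inhibition relative to vehicle controls was scored for the mgt1 yeast strain after compound exposure.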

[5] = NCI Yeast Anticancer Drug Screen. Data for the rad50 strain (AID 155);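 also: 0% = growth of vehicle-only cultures of the same strain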; settings: S. cerevisiae rad50 strain growth inhibition, stronger effect = higher value
In short: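 Genetically altered yeast (DNA repair pathway); compound treatment; growth inhibition vs vehicle ctrl.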

[6] = NCI Yeast Anticancer Drug Screen. Data for the mec2-1 strain (AID 157); settings: S. cerevisiae mec2-1 strain, stronger effect = higher value
In short: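 Growth inhibition is read against vehicle-treated controls after compound exposure of the mec2-1 yeast strain, which is defective in DNA damage repair or cell cycle control.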

[7] = NCI Yeast Anticancer Drug Screen. Data for the rad14 strain (AID 159);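 also: 0% = growth of vehicle-treated control cultures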; settings: S. cerevisiae rad14 strain growth inhibition, stronger effect = higher value
In short: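 Test compounds were applied to a repair-deficient yeast strain. Its growth was then compared with that of cultures given vehicle alone, and inhibition was expressed relative to those controls.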

[8] = NCI Yeast Anticancer Drug Screen. Data for the sgs1 mgt1 strain (AID 161);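 also: 0% = growth of cultures given vehicle only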; settings: S. cerevisiae sgs1 mgt1 strain, stronger effect = higher value
In short: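 Yeast cells carrying a defined DNA-repair defect were exposed to test compounds. Growth inhibition was measured relative to vehicle-treated controls.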

[9] = NCI Yeast Anticancer Drug Screen. Data for the CLN2oe strain (AID 163);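 also: 0% = growth of vehicle-only control cultures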; settings: S. cerevisiae CLN2oe strain, stronger effect = higher value
In short: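 Compound-treated yeast; growth vs vehicle ctrl = % inhibition. Genetically altered strain (cell-cycle control).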

[10] = NCI Yeast Anticancer Drug Screen. Data for the cln2 rad14 strain (AID 165);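 also: 0% = growth equal to vehicle treated cultures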; settings: S. cerevisiae cln2 rad14 strain, stronger effect = higher value
In short: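 Growth inhibition, relative to vehicle-treated controls, is the read-out. The test organism is a yeast strain with defined genetic alterations, cln2 rad14.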

[11] = NCI Yeast Anticancer Drug Screen. Data for the bub3 strain (AID 167); settings: S. cerevisiae bub3 mutant strain, stronger effect = higher value
In short: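 Yeast carrying a defined mutation is treated with each compound, and growth is compared with that of vehicle-exposed cells to give inhibition.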

[12] = NCI Yeast Anticancer Drug Screen. Data for the wt2 strain (AID 169);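 also: 0% = growth of vehicle-treated yeast cultures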; settings: S. cerevisiae wt2 strain growth inhibition, stronger effect = higher value
In short: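 Compound exposure of yeast; growth compared with vehicle controls; inhibition reported.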

[13] = NCI Yeast Anticancer Drug Screen. Data for the mlh1 strain (AID 171);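 also: 0% = growth of vehicle-treated control cultures of the same strain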; settings: S. cerevisiae mlh1 strain growth inhibition, stronger effect = higher value
In short: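 Compounds are applied to a genetically altered yeast strain, and its growth is compared with that of vehicle-treated cultures to give percent inhibition.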

[14] = NCI Yeast Anticancer Drug Screen. Data for the sgs1 strain (AID 173);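 also: 0% = growth of vehicle-only control cultures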; settings: S. cerevisiae sgs1 mutant, stronger effect = higher value
In short: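 Compounds applied to genetically altered yeast; growth compared with vehicle-treated cultures to give % inhibition.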

[15] = NCI Yeast Anticancer Drug Screen. Data for the mlh1 rad18 strain (AID 175); settings: S. cerevisiae mlh1 rad18 strain growth inhibition, stronger effect = higher value
In short: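 Cells of a genetically altered yeast strain, deficient in DNA damage repair, were treated with compound. Their growth was then compared with that of vehicle-treated cultures to give inhibition.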

[16] = NCI Yeast Anticancer Drug Screen. Data for the rad18 strain (AID 177); settings: S. cerevisiae rad18 mutant growth inhibition, stronger effect = higher value
In short: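 Compounds are applied to a repair-deficient yeast strain, and growth is compared with that of vehicle-treated cultures to give percent inhibition.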

[17] = at 5.0 µM (retest, dose inferred, filed as 0.5)
[18] = at 50.0 µM (retest, dose inferred, filed as 5.0)

Measured: growth inhibition

Br[Se]c1ccccn1
active: [1]; at 11.0 µM 97% | [1]; at 33.0 µM 99% | [1]; at 100.0 µM 98% | [2]; at 33.0 µM 99% | [2]; at 100.0 µM 99% | [3]; at 11.0 µM 98% | [3]; at 33.0 µM 99% | [3]; at 100.0 µM 98% | [4]; at 11.0 µM 79% | [4]; at 33.0 µM 99% | [4]; at 100.0 µM 99% | [5]; at 3.7 µM 91% | [5]; at 11.0 µM 97% | [5]; at 33.0 µM 98% | [5]; [18] 99% | [5]; at 50.0 µM 99.5% | [5]; at 100.0 µM 98% | [6]; at 11.0 µM 89% | [6]; at 33.0 µM 99% | [6]; [18] 100% | [6]; at 50.0 µM 99.8% | [6]; at 100.0 µM 99% | [7]; at 11.0 µM 99% | [7]; at 33.0 µM 99% | [7]; at 100.0 µM 99% | [8]; [18] 99% | [8]; at 50.0 µM 99.6% | [9]; at 33.0 µM 99% | [9]; at 100.0 µM 99% | [10]; [18] 99% | [10]; at 50.0 µM 98.3% | [11]; [17] 75% | [11]; at 11.0 µM 93% | [11]; at 33.0 µM 98% | [11]; [18] 100% | [11]; at 50.0 µM 99.7% | [11]; at 100.0 µM 98% | [12]; at 11.0 µM 80% | [12]; at 33.0 µM 99% | [12]; at 100.0 µM 99% | [13]; at 11.0 µM 84% | [13]; at 33.0 µM 99% | [13]; at 100.0 µM 99% | [14]; at 11.0 µM 83% | [14]; at 33.0 µM 99% | [14]; at 100.0 µM 99% | [15]; [18] 99% | [15]; at 50.0 µM 99.7% | [16]; at 11.0 µM 96% | [16]; at 33.0 µM 98% | [16]; at 100.0 µM 98%
inactive: [1]; at 1.2 µM 2% | [1]; at 3.7 µM 53% | [2]; at 1.2 µM 2% | [2]; at 3.7 µM 10% | [2]; at 11.0 µM 58% | [3]; at 1.2 µM -9% | [3]; at 3.7 µM 59% | [4]; at 1.2 µM -3% | [4]; at 3.7 µM 12% | [5]; at 1.2 µM 5% | [5]; [17] 44% | [6]; at 1.2 µM 0% | [6]; at 3.7 µM 34% | [6]; [17] 29% | [7]; at 1.2 µM 5% | [7]; at 3.7 µM 36% | [8]; [17] -5% | [9]; at 1.2 µM -11% | [9]; at 3.7 µM 11% | [9]; at 11.0 µM 62% | [10]; [17] 9% | [11]; at 1.2 µM -2% | [11]; at 3.7 µM 20% | [12]; at 1.2 µM 1% | [12]; at 3.7 µM 14% | [13]; at 1.2 µM -1% | [13]; at 3.7 µM 22% | [14]; at 1.2 µM 0% | [14]; at 3.7 µM 23% | [15]; [17] 31% | [16]; at 1.2 µM 1% | [16]; at 3.7 µM 65%
